This passage reports Potency and viability results from PubChem BioAssay (NCATS).

Records with an inconclusive call do not appear. Values without a mark were called inactive. Calls of active or inactive are those of the source. Calls follow the shape of the dose curve; as a rule, active = well fitted cell-killing curve with a large enough effect; inconclusive = small, poorly fitted or top-dose-only effect, or effect the other way; inactive = no such curve, though single readings can be large or run the other way.

Experiment [1] is described as follows: Quantitative High-Throughput drug screen in 47 multiple myeloma cell lines against the NCATS MIPE library collection: LP1_DSMZ cell viability assay (AID 1918982). Also: nearly all actives have a fitted effect of over 35% in size. In short, it runs like this: (§1)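 Viability after 48 h drug exposure was measured as ATP-dependent luminescence. Cells, 500 per well, sat at 37 °C under 5% CO2; DMSO wells set 100%, media-only wells 0%.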

Experiment [2] can be described thus: Quantitative High-Throughput drug screen in 47 multiple myeloma cell lines against the NCATS MIPE library collection: KMS28PE_JCRB cell viability assay (AID 1918983). Also: nearly all actives have a fitted effect of over 35% in size. In short, it runs like this: as §1
Experiment [3] can be described thus: Quantitative High-Throughput drug screen in 47 multiple myeloma cell lines against the NCATS MIPE library collection: KMS34_JCRB cell viability assay (AID 1918985). Also: nearly all actives have a fitted effect of over 40% in size. In short, it runs like this: as §1
Experiment [4] is described as follows: Quantitative High-Throughput drug screen in 47 multiple myeloma cell lines against the NCATS MIPE library collection: OCIMY7_PLB cell viability assay (AID 1918987). Also: nearly all actives have a fitted effect of over 65% in size. The conditions noted are these: OCI-MY7 myeloma viability, CellTiter-Glo ATP, 48 h; viability (% of DMSO): at 45.8 µM (top of the series). In short, it runs like this:
as §1
(In general: In ATP-based viability assays light output follows the ATP content of the culture.)

Experiment [5] in a line: Quantitative High-Throughput drug screen in 47 multiple myeloma cell lines against the NCATS MIPE library collection: OPM1_PLB cell viability assay (AID 1918989). Also: nearly all actives have a fitted effect of over 40% in size. In short, it runs like this:
as §1

Experiment [6] can be described thus: Quantitative High-Throughput drug screen in 47 multiple myeloma cell lines against the NCATS MIPE library collection: SKMM1_PLB cell viability assay (AID 1919863). Also: nearly all actives have a fitted effect of over 35% in size. The note with it: SKMM1 myeloma viability, CellTiter-Glo ATP, 48 h; viability: hits give low values. In short, it runs like this: as §1
A short description of experiment [7]: Quantitative High-Throughput drug screen in 47 multiple myeloma cell lines against the NCATS MIPE library collection: U266_ATCC cell viability assay (AID 1919864). Also: nearly all actives have a fitted effect of over 35% in size. In short, it runs like this: as §1
The nature of experiment [8]: Quantitative High-Throughput drug screen in 47 multiple myeloma cell lines against the NCATS MIPE library collection: PE2_PLB cell viability assay (AID 1919869). Also: nearly all actives have a fitted effect of over 35% in size. In short, it runs like this: as §1
The nature of experiment [9]: Quantitative High-Throughput drug screen in 47 multiple myeloma cell lines against the NCATS MIPE library collection: RPMI8226_ATCC cell viability assay (AID 1919871). Also: nearly all actives have a fitted effect of over 30% in size. In short, it runs like this:
as §1

The nature of experiment [10]: Quantitative High-Throughput drug screen in 47 multiple myeloma cell lines against the NCATS MIPE library collection: OPM2_DSMZ cell viability assay (AID 1919872). Also: nearly all actives have a fitted effect of over 30% in size. In short, it runs like this: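 CellTiter-Glo ATP luminescence gave viability after 48 h compound treatment at 37C of 500 multiple myeloma cells per well. Normalisation used DMSO-only wells as 100% and media-only wells as 0% viability; primary qHTS of approved and investigational drugs.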

Experiment [11] is described as follows: Quantitative High-Throughput drug screen in 47 multiple myeloma cell lines against the NCATS MIPE library collection: KMS11_JCRBsus cell viability assay (AID 1919873). Also: nearly all actives have a fitted effect of over 50% in size. In short, it runs like this: as §1
Experiment [12] is described as follows: Quantitative High-Throughput drug screen in 47 multiple myeloma cell lines against the NCATS MIPE library collection: KMS28BM_JCRB cell viability assay (AID 1919874). Also: nearly all actives have a fitted effect of over 35% in size. In short, it runs like this:
as §1

Experiment [13] can be described thus: Quantitative High-Throughput drug screen in 47 multiple myeloma cell lines against the NCATS MIPE library collection: OCIMY5_PLB cell viability assay (AID 1918988). Also: nearly all actives have a fitted effect of over 65% in size. In short, it runs like this:
as §1

Experiment [14] in a line: Quantitative High-Throughput drug screen in 47 multiple myeloma cell lines against the NCATS MIPE library collection: XG6_PLB cell viability assay (AID 1919865). Also: nearly all actives have a fitted effect of over 40% in size. In short, it runs like this: as §1
Experiment [15] can be described thus: Quantitative High-Throughput drug screen in 47 multiple myeloma cell lines against the NCATS MIPE library collection: VP6_DJ cell viability assay (AID 1919867). Also: nearly all actives have a fitted effect of over 40% in size. In short, it runs like this: as §1
Experiment [16] can be described thus: Quantitative High-Throughput drug screen in 47 multiple myeloma cell lines against the NCATS MIPE library collection: UTMC2_PLB cell viability assay (AID 1919868). Also: nearly all actives have a fitted effect of over 55% in size. The note with it: CellTiter-Glo ATP luminescence, 48 h; viability (% of DMSO control): at 45.8 µM (top of the series). In short, it runs like this:
as §1

Experiment [17] can be described thus: Quantitative High-Throughput drug screen in 47 multiple myeloma cell lines against the NCATS MIPE library collection: PCM6_Riken cell viability assay (AID 1919870). Also: nearly all actives have a fitted effect of over 30% in size. In short, it runs like this: as §1
Experiment [18] in a line: Quantitative High-Throughput drug screen in 47 multiple myeloma cell lines against the NCATS MIPE library collection: L363_DSMZ cell viability assay (AID 1918984). Also: nearly all actives have a fitted effect of over 40% in size. The note with it: L363 myeloma viability, CellTiter-Glo ATP luminescence, 48 h; viability (% of control): at 45.8 µM (top of the series). In short, it runs like this:
as §1

Experiment [19] is described as follows: Quantitative High-Throughput drug screen in 47 multiple myeloma cell lines against the NCATS MIPE library collection: XG1_PLB cell viability assay (AID 1919866). Also: nearly all actives have a fitted effect of over 35% in size. In short, it runs like this:
as §1
Potency is read from the fitted curve at half-maximal effect.

In the case of `CC1C(=O)OC2C(O)C34C5CC(C(C)(C)C)C36C(OC(=O)C6O)OC4(C(=O)O5)C12O` (centres undefined), the Potency entry in experiment [1], in experiment [2], in [4], in experiment [5], in experiment [7] and in experiment [8] was “inactive” each time. In addition, the Potency entry in experiment [9], in experiment [10], in [11] and in experiment [12] was “inactive” in each case. Moreover, the Potency is 23.5 µM (active) in [3] and 11.8 µM (active) in [6].
Consider `OC(c1cc(C(F)(F)F)nc2c(C(F)(F)F)cccc12)C1CCCCN1` (centres undefined), for which the Potency in experiment [1] is 18.7 µM (active); in experiment [2], 26.4 µM (active); in [4], 10.5 µM (active); in experiment [13] it was 14.8 µM (active); in experiment [5] it was 18.7 µM (active); in experiment [6] it was 23.5 µM (active). Further, the Potency in experiment [7] is 26.4 µM (active); in [14], 26.4 µM (active); in experiment [15], 14.8 µM (active); in [16], 20.9 µM (active); in experiment [8] it was 23.5 µM (active); in experiment [17], 13.2 µM (active). In addition, the values for the Potency in experiment [10] and in [11] were 23.5 µM (active) and 11.8 µM (active), respectively.
For `C[C@H]1COC2=C1C(=O)C(=O)c1c2ccc2c1CCCC2(C)C`, the Potency in experiment [1] is 18.7 µM (active); in [4], 13.2 µM (active); in experiment [13], 20.9 µM (active); in experiment [6], 14.8 µM (active); in experiment [15], 16.6 µM (active); in [16] it was 9.35 µM (active). Further, in experiment [8], the Potency is 26.4 µM (active). In addition, in experiment [18], the Potency entry was “inactive”.
The viability is a read-out of living cells in per cent, often relative to untreated cells. As for `CC[C@H](C=C[C@@H](C)[C@H]1CC[C@H]2[C@@H]3CC=C4C[C@@H](O)CC[C@]4(C)[C@@H]3CC[C@]12C)C(C)C`, the Potency entry in [1], in [18], in experiment [3], in experiment [5], in experiment [7] and in experiment [16] was “inactive” each time. Moreover, the Potency entry in experiment [9] and in [10] was “inactive” throughout. Also, the viability in experiment [6] was 119%. Besides, the Potency is 1.02 µM (active) in [14], 0.0575 µM (active) in experiment [8], 0.575 µM (active) in experiment [17] and 5.12 µM (active) in experiment [11].
With `Fc1ccc(CNc2ncnc3ccc(F)cc23)cc1`, the Potency in experiment [1] is 2.64 µM (active); in experiment [18] it was 5.26 µM (active); in experiment [13], 16.6 µM (active); in experiment [5], 16.6 µM (active); in experiment [7], 13.2 µM (active); in [14], 14.8 µM (active). The Potency in [19] is 4.69 µM (active); in experiment [15], 5.9 µM (active); in [10] it was 2.96 µM (active); in [11] it was 10.5 µM (active). Moreover, the viability in experiment [6] is 104%.
As for `CCN(CC)CCCCNc1nc2cc(Cl)c(Cl)cc2nc1-c1ccc(-c2cccs2)s1`, the Potency in experiment [1] is 8.33 µM (active); in [18] it was 5.9 µM (active); in experiment [3], 16.6 µM (active); in [13] it was 7.43 µM (active); in experiment [5], 5.9 µM (active); in experiment [6] it was 16.6 µM (active). Moreover, the Potency in experiment [7] is 23.5 µM (active); in [14], 8.33 µM (active); in [19] it was 8.33 µM (active); in experiment [15], 8.33 µM (active); in experiment [16] it was 9.35 µM (active); in [8], 9.35 µM (active). Moreover, the Potency is 8.33 µM (active) in experiment [17]; 10.5 µM (active) in experiment [9]; 10.5 µM (active) in experiment [10]; 8.33 µM (active) in [11]; 7.43 µM (active) in experiment [12].
Take `C=C1c2cccc(O)c2C(O)=C2C(=O)[C@@]3(O)C(O)=C(C(N)=O)C(=O)[C@@H](N(C)C)[C@@H]3[C@@H](O)[C@H]12`: the Potency in experiment [1] is 23.5 µM (active); in experiment [4], 9.35 µM (active); in experiment [13] it was 18.7 µM (active); in experiment [5], 23.5 µM (active); in experiment [17] it was 16.6 µM (active). Moreover, the Potency entry in experiment [18] and in experiment [11] was “inactive” throughout.
Regarding `O=C(CO)N1CCC(c2[nH]nc(-c3ccc(Cl)cc3)c2-c2ccncn2)CC1`, the Potency result in experiment [1], in [7], in experiment [9] and in [10] was “inactive” in each case. The Potency in experiment [2] was 0.332 µM (active); in experiment [5], 3.32 µM (active); in experiment [6], 0.59 µM (active); in [15], 1.05 µM (active).
With `C[C@@H](O[C@H]1OCCN(Cc2n[nH]c(=O)[nH]2)[C@@H]1c1ccc(F)cc1)c1cc(C(F)(F)F)cc(C(F)(F)F)c1`, the Potency is 23.5 µM (active) in [1]; 4.69 µM (active) in experiment [18]; 20.9 µM (active) in experiment [3]; 23.5 µM (active) in [13]; 23.5 µM (active) in [5]; 23.5 µM (active) in [6]. In addition, the Potency in experiment [14] is 16.6 µM (active); in experiment [16], 33.2 µM (active); in experiment [8], 20.9 µM (active); in experiment [17], 20.9 µM (active); in [9], 23.5 µM (active).
As to `NC(=O)c1ccc(N(C(N)=O)c2c(F)cccc2F)nc1-c1ccc(F)cc1F`, the Potency result in experiment [1], in [2], in [7], in experiment [9], in experiment [10] and in experiment [11] was “inactive” throughout. Also, in [12], the Potency entry is “inactive”. Moreover, the Potency is 1.48 µM (active) in experiment [14]; 2.96 µM (active) in experiment [19]; 16.6 µM (active) in [15]; 9.35 µM (active) in experiment [16]; 16.6 µM (active) in [8].
Turning to `CC(C)CNc1ccnc(NCc2csc(-c3ccccc3)n2)n1`, the Potency was 11.8 µM (active) in [1]; 1.87 µM (active) in [18]; 16.6 µM (active) in [4]; 14.8 µM (active) in experiment [13]; 11.8 µM (active) in experiment [5]; 20.9 µM (active) in experiment [7]. Moreover, the Potency is 16.6 µM (active) in experiment [14]; 16.6 µM (active) in experiment [19]; 5.26 µM (active) in experiment [15]; 10.5 µM (active) in experiment [16]; 18.7 µM (active) in experiment [8]; 14.8 µM (active) in [17]. Further, the figures for the Potency in experiment [11] and in [12] were 13.2 µM (active) and 16.6 µM (active), respectively.
In the case of `Cc1cccc(Nc2nc(N[C@@H]3CCCC[C@H]3N)ncc2C(N)=O)c1`, the Potency in [1] was 18.7 µM (active); in experiment [18], 16.6 µM (active); in experiment [4], 6.62 µM (active); in experiment [5], 16.6 µM (active); in experiment [6], 23.5 µM (active); in experiment [14], 0.743 µM (active). For the same compound, the Potency in experiment [19] is 9.35 µM (active); in experiment [15], 5.26 µM (active); in experiment [16], 9.35 µM (active); in experiment [8], 18.7 µM (active); in experiment [17], 7.43 µM (active); in experiment [11] it was 26.4 µM (active).
